The source of these data is PubChem BioAssay.

The source made the active and inactive calls.

The nature of assay [1]: binders of probe aFSTL3 on microarray, primary screen, stem cell growth factor project, biochemical, small-molecule microarray, fluorescence 635/667 (AID 1064).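 Also: measures binding of the biotinylated anti-FSTL3 antibody to printed compounds.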 To be noted: higher = more signal.
Assay [2] in a line: binders from COS7 lysate, DM2A8 probe, primary screen, torsin A project, cell lysate, small-molecule microarray, fluorescence 635/667 (AID 1065). The settings on record: higher = more signal, COS7 lysate expressing mutant human TOR1A.
Assay [3] is described as follows: binders of probe aFGF2 on microarray, primary screen, stem cell growth factor project, biochemical, small-molecule microarray, fluorescence 635/667 (AID 1067).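 Also: measures binding of biotinylated aFGF2 protein to printed compounds on slides; z-score merges feature fluorescence and signal-to-noise across triplicate slides.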 The settings on record: higher = more signal.
The nature of assay [4]: binders of probe aFGF10 on microarray, primary screen, stem cell growth factor project, biochemical, small-molecule microarray, fluorescence 635/667 (AID 1071).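 Also: score merges 667 nm spot intensity and signal to noise from triplicate slides.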 The settings on record: higher = more signal.
The target of assay [5] is Neurogenic locus notch homolog protein 2 (Homo sapiens) (UniProt Q04721). Kind of assay: Notch2 binders on small-molecule microarrays, primary screen, biochemical, small-molecule microarray, 635 nm fluorescence, stem cell growth factors (AID 1073). The settings on record: Notch2 binding, higher = more signal.
For assay [6], the target named is Pro-neuregulin-1, membrane-bound isoform (Homo sapiens) (UniProt Q02297). Kind of assay: NRG1 binders on small-molecule microarrays, primary screen, psychiatric disease protein project, biochemical, small-molecule microarray, fluorescence 635/667 (AID 1075).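 Also: score combines 667 nm spot fluorescence with signal to noise.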 The settings on record: NRG1 binding, 635 nm fluorescence, higher = more signal.
For assay [7], the system named is Neuregulin-1 EGF-like domain. Kind of assay: binders of neuregulin-1 EGF-like domain, primary screen, biochemical, small-molecule microarray, 635 nm fluorescence (AID 1081).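 Also: binding of the protein to compounds printed on small-molecule microarray slides.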 The settings on record: small-molecule microarray binding, higher = more signal.
The nature of assay [8]: FRG1 promoter luciferase signal modulators, primary screen, FRG1 inhibition for FSHD, cell-based, C2C12 myotubes, firefly/Renilla luciferase, luminescence (AID 1084). To be noted: higher = more signal, called active from +8 up or from −8 down.
The nature of assay [9]: binders of probe aFST on microarray, primary screen, stem cell growth factor project, biochemical, small-molecule microarray, fluorescence 635/667 (AID 1086).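 Also: score merges 667 nm fluorescence with signal-to-noise of each printed compound spot.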 The settings on record: higher = more signal.
Assay [10] in a line: binders of probe aHhip on microarray, primary screen, stem cell growth factor project, biochemical, small-molecule microarray, fluorescence 635/667 (AID 1087).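 Also: score merges spot fluorescence at 667nm with spot signal to noise ratio.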 The settings on record: higher = more signal.

Pro-neuregulin-1, membrane-bound isoform (Homo sapiens), sequence (Q02297 whole entry, looked up, the tested form may be a part, canonical isoform): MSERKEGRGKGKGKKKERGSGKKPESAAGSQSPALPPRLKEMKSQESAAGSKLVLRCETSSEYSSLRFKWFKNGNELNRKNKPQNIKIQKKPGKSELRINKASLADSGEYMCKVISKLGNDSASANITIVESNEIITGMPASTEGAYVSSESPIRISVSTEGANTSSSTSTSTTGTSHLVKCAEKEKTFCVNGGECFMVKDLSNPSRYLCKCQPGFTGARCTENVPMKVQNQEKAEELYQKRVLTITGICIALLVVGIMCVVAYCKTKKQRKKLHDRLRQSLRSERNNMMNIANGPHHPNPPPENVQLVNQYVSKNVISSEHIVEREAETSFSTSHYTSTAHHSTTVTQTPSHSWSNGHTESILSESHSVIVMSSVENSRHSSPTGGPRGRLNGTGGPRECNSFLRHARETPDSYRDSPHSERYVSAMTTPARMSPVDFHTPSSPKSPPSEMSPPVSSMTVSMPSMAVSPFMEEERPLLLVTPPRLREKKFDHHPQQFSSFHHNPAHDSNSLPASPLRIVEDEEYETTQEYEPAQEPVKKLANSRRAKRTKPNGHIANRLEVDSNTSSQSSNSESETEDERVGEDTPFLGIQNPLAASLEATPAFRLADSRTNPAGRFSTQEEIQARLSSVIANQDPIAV
Neurogenic locus notch homolog protein 2 (Homo sapiens), sequence (Q04721 whole entry, looked up, canonical isoform): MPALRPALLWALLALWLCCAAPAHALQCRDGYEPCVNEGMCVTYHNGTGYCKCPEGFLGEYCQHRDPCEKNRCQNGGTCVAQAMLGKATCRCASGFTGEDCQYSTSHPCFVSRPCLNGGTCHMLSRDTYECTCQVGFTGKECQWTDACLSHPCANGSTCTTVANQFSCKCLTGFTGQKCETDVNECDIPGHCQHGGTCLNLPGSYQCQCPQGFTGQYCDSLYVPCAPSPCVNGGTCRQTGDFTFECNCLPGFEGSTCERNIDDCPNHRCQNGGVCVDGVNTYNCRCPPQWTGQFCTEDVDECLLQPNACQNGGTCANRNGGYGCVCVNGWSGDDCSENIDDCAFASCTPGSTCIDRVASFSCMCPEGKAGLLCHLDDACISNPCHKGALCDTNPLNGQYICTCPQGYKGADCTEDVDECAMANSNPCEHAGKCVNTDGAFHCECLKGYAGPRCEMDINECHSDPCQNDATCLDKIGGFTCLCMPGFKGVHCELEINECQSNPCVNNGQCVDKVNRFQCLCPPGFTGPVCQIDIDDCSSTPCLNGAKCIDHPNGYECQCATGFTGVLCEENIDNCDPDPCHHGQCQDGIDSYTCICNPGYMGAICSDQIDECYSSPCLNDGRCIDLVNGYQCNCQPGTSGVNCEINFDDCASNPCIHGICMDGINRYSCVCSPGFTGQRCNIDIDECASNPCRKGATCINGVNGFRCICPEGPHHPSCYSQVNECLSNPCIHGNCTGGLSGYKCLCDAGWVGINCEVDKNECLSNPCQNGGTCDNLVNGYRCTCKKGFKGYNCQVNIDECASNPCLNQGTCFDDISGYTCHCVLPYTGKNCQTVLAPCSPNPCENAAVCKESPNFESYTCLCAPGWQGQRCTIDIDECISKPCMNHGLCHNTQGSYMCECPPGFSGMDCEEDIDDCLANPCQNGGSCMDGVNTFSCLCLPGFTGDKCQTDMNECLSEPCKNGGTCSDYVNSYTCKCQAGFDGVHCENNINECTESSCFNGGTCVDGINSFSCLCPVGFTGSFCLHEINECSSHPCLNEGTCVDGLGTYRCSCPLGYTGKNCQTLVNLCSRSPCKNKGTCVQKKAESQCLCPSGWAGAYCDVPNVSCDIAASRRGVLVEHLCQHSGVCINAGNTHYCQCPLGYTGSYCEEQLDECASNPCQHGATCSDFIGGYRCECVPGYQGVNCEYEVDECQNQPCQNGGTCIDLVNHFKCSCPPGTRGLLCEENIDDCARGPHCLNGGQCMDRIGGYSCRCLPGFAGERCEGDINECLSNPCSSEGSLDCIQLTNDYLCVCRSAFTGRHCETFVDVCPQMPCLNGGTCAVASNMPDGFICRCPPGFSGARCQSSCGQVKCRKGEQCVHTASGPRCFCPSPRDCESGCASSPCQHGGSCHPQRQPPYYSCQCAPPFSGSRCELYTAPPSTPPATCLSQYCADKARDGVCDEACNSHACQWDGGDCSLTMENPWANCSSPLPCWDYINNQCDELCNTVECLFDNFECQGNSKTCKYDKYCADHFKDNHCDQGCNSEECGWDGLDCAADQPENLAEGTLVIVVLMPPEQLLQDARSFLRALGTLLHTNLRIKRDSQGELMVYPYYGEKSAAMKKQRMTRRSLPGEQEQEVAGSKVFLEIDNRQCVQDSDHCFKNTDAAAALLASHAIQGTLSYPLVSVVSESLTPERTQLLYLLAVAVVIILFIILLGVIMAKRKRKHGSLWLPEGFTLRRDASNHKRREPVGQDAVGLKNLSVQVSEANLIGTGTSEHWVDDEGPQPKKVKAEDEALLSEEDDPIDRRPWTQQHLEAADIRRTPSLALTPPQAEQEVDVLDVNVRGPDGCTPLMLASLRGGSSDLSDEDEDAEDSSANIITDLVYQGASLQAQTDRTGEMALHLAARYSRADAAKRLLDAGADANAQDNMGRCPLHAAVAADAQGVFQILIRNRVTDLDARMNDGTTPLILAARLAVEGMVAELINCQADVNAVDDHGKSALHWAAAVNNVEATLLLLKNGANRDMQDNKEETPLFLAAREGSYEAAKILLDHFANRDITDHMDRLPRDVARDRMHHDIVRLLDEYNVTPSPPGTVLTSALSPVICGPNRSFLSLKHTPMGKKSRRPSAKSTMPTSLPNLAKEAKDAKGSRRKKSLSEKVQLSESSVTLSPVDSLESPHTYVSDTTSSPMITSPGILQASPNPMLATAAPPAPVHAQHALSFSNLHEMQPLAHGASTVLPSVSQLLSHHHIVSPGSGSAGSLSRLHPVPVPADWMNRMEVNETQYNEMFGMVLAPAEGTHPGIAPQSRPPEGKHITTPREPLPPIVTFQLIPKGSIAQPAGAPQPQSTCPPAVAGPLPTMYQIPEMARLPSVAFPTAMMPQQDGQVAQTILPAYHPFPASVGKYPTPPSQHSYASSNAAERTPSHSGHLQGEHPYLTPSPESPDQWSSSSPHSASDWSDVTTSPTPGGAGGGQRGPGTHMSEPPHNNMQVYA

Take `C=CCOC(=O)[C@H]1[C@@H]2C(=O)O[C@@H](c3ccccc3)[C@@H](c3ccccc3)N2[C@@H](c2ccc(OCCOC(=O)[C@@H]3C[C@@H]4C(=O)N[C@@H](CCCCN(C)C)C(=O)N4[C@@H]3c3ccc(O)cc3)cc2)[C@]12C(=O)Nc1ccccc12`: the composite z-score in assay [1] was -0.0613; in [2], 0.639; in assay [3], -0.113; in [4], 0.389; in assay [5], 0.69; in assay [6], 0.965. In addition, the composite z-score in assay [7] is 1.26; in assay [9], 0.29; in assay [10], 0.0623. Moreover, the z-score in assay [8] was 0.585 (inactive).
Take `C=CC[C@]1(C(=O)NCCN2CCOCC2)N=C(c2ccc(OCCCO)cc2)O[C@H]1c1ccccc1CN=[N+]=[N-]`: the composite z-score was 0.442 in assay [1]; 1.46 in assay [2]; -0.0078 in assay [3]; 0.333 in [4]; 0.837 in assay [5]; 0.849 in assay [6]. The composite z-score in [7] is 1.23; in assay [9], 0.171; in assay [10], 0.0338. In addition, the z-score in assay [8] is 1.81 (inactive).
As for `[N-]=[N+]=NCc1ccccc1C[C@@]1(C(=O)NCc2ccccc2)N=C(c2ccc(OCCCO)cc2)O[C@@H]1c1ccccc1N=[N+]=[N-]`, the composite z-score in [1] came to 0.298; in assay [2], 0.421; in assay [3], 0.0075; in [4], 0.629; in [5] it was 1.33; in assay [6], 1.07. Further, the composite z-score in assay [7] worked out at 1.1; in assay [9] it was 1.27; in assay [10] it was 0.143. Also, the z-score in assay [8] is -1.81 (inactive).
`Cc1ccc(S[C@]2(C(=O)NCCCN(C)C)CC(=O)N(C3CCCCC3)[C@@H]2c2ccc(CO)cc2)cc1`: the composite z-score in [1] was 0.655; in assay [2], -1.19; in assay [3], -0.0885; in assay [4], -0.418; in assay [5] it was -0.503; in [6] it was 1.43. In addition, the figures for the composite z-score in [7], in assay [9] and in assay [10] were 0.98, -0.249 and -0.132, respectively. Moreover, in assay [8], the z-score was -0.404 (inactive).
Take `COc1ccccc1CN1C(=O)c2ccccc2[C@](Cc2ccccc2I)(C(=O)NCC(F)(F)F)[C@@H]1c1ccc(CO)cc1`: the composite z-score in assay [1] was 0.164; in [2] it was 0.847; in assay [3], -0.0454; in [4], 1.21; in assay [5], 0.981; in [6] it was 1.51. Further, the composite z-score in assay [7] was determined as 1.36; in [9], 1.37; in [10] it was 0.0373. Besides, the z-score in assay [8] is -0.719 (inactive).
As to `CC1=C[C@@]2(CO)C(=O)[C@]3(CO3)[C@@H]1[C@H]1[C@]2(C)C=C(CO)C(=O)[C@]12CO2`, the composite z-score is -0.457 in assay [1]; -0.42 in assay [2]; -0.0782 in assay [3]; 0.345 in [4]; 0.31 in [5]; 0.194 in assay [6]. Besides, the composite z-score in [7] was 0.677; in [9], 0.614; in [10], 0.459. Moreover, the z-score in [8] was -1.35 (inactive).
On to `CCOC(=O)c1ccc(NC(=O)O[C@H]2[C@H](OC(=O)Nc3ccc4c(c3)OCO4)[C@H](OC(=O)Nc3ccc4c(c3)OCO4)[C@@H](OC)O[C@@H]2CO)cc1`, for which the composite z-score in assay [1] turned out to be 0.237; in assay [2] it was 0.807; in assay [3], 0.129; in assay [4], 1.14; in assay [5], 1.59; in assay [6] it was 0.898. Besides, the composite z-score in assay [7] stood at 1.3; in assay [9], 0.792; in [10], 0.28. The z-score in [8] is 1.08 (inactive).
For the compound `CC(C)C(CO)N1C(=O)[C@@H]2C3C(=O)OCCC/C=C\[C@H]3OC23C=CCN(C(C)(C)C)C(=O)[C@@H]13` (stereo not given in full), the composite z-score in assay [1] was -0.0102; in assay [2], -0.311; in assay [3], -0.133; in assay [4], -0.394; in assay [5], -1.02; in assay [6] it was -0.596. For the same compound, the composite z-score in assay [7] was 1.06; in [9] it was -0.418; in [10], 0.0274. In addition, in [8], the z-score was -0.241 (inactive).
With `COCCOC(=O)N1C(=O)[C@@]2(c3ccccc31)[C@H](C(=O)N1CCN(c3ncccn3)CC1)[C@H]1C(=O)O[C@H](c3ccccc3)[C@H](c3ccccc3)N1[C@@H]2c1ccc(O)cc1`, the composite z-score in assay [1] is 0.149; in assay [2], 0.0128; in assay [3] it was -0.0136; in assay [4], 0.879; in [5] it was 0.186; in assay [6], 1.36. In addition, the composite z-score in assay [7] was 0.335; in assay [9], -0.0574; in assay [10], 0.0523. Besides, in [8], the z-score is -0.79 (inactive).
As for `O=C(N1CCCCC1)[C@@]1(CCS(=O)(=O)c2ccccc2)COC(c2ccc(OCCCO)cc2)=N1`, the composite z-score was found to be 1.02 in assay [1]; 1.92 in assay [2]; 0.237 in assay [3]; 0.253 in assay [4]; 1.03 in [5]; 1.06 in assay [6]. For the same compound, the composite z-score came to 1.32 in [7], 0.937 in [9] and 0.0972 in assay [10]. For the same compound, the z-score in assay [8] is -3.51 (inactive).
On to `NC(=O)NCC#Cc1ccc2c(c1)[C@]1(C(=O)N2)[C@H](C(=O)NC[C@H](O)c2ccccc2)[C@H]2C(=O)O[C@H](c3ccccc3)[C@H](c3ccccc3)N2[C@@H]1c1ccc(OCCO)cc1`, for which the composite z-score is 0.565 in [1]; 0.699 in assay [2]; -0.031 in [3]; 0.852 in [4]; 0.103 in [5]; 0.897 in assay [6]. The values for the composite z-score in assay [7], in assay [9] and in assay [10] were 0.537, 0.0377 and -0.131, respectively. Besides, the z-score in [8] is 1.71 (inactive).
Consider `O=C1OCC=C[C@H]2OC34C=CCN(c5ccc(Cl)cc5)C(=O)[C@H]3N(CCO)C(=O)[C@@H]4[C@@H]12` (stereo not given in full), for which the composite z-score in assay [1] was 0.601; in assay [2], -0.515; in [3] it was -0.147; in assay [4], -0.0609; in assay [5], -1.09; in assay [6] it was -0.0774. In addition, the composite z-score in [7] was 1.04; in assay [9], -0.915; in [10], -0.137. The z-score in [8] was 0.782 (inactive).
In the case of `CCCCCCCCCCC(O)C1C=CC2C(=O)N(C)C(=O)C2N1NC(=O)OC(C)(C)C` (stereo not given), the composite z-score in assay [1] was -0.318; in assay [2] it was -0.127; in assay [3] it was -0.0272; in assay [4], -0.293; in assay [5], 0.228; in assay [6], 1.03. The composite z-score in [7] was 0.465; in assay [9], 0.0478; in assay [10], -0.212. In addition, the z-score in assay [8] was -0.218 (inactive).
In the case of `CC(C)(C)N1CC=CC23O[C@@H]4C=CCCOC(=O)C4[C@H]2C(=O)N(CCO)[C@@H]3C1=O` (stereo not given in full), the composite z-score in assay [1] was -0.0666; in [2] it was -0.46; in assay [3], -0.132; in assay [4] it was -0.133; in assay [5] it was -0.717; in [6], 0.767. For the same compound, the composite z-score was 1.48 in assay [7], -0.474 in assay [9] and -0.236 in [10]. Besides, the z-score in [8] was 0.22 (inactive).
